Test results published in PubChem BioAssay (Tox21).
Where “and” joins values, the source holds several entries; their conditions need not be identical. Equal entries are not always repeated. Records with an inconclusive call do not appear. Entries that show only a call come without a potency. Values without a mark were called inactive. Calls of active or inactive are those of the source. The call rests on the fitted dose curve.

Molecular target: Muscarinic acetylcholine receptor M1 (Homo sapiens) (UniProt P11229)
Test: Cholinergic receptor muscarinic 1 (CHRM1) small molecule antagonists, cell-based qHTS assay (AID 1963588); further: nearly all actives have a fitted effect of over 40% in size
Conditions: CHRM1-CHO antagonist mode, calcium flux fluorescence; series mostly up to 61.5 µM
From the text: National Center for Advancing Translational Sciences [NCATS]
Division of Preclinical Innovation [DPI]
U.S. Environmental Protection Agency [EPA]
National Institutes of Environmental Health Sciences [NIEHS]
National Toxicology Program [NTP]
U.S. Food and Drug Administration [FDA]
The CHRM1 is a muscarinic receptor. This receptor plays a crucial role in learning and memory processes and has long been identified as a promising therapeutic target for the improvement of cognitive decline in Alzheimer's disease (AD). The CHRM1-CHO cell line stably expressing human muscarinic acetylcholine receptor M1 (CHRM1) can be used for screening agonists and antagonists of interactions between CHRM1 and its ligands. The CHRM1-CHO Calcium Flux Assay is a homogeneous fluorescence-based assay for detecting the intracellular calcium level using FDSS kinetic plate reader system.
Tox21 Assay Protocol Summary:
CHRM1-CHO cells were dispensed at 1000 cells/3uL/well in 1536-well black-clear bottom plates using a Multidrop Dispenser. After the assay plates were incubated at a 37 C/5% CO2 incubator for 18 h, 3 uL of Dye Loading Buffer was transferred to the assay plate by a Flying Reagent Dispenser. The assay plates were incubated at 37 C for 1h. For antagonist mode, 23 nL of compounds dissolved in DMSO, positive controls or DMSO only was transferred to the assay plate by a pin tool. After 5 min incubation at room temperature, 1.5 uL of acetylcholine at 50nM was added to each well. The fluorescence intensity in the plates was measured using FDSS 7000EX kinetic plate reader for 3 min at 1 sec intervals. Each test compound was measured at 15 concentrations in three independent runs.
Potency means the concentration at half of the fitted maximal effect.

Chain of Muscarinic acetylcholine receptor M1 (Homo sapiens) (P11229 whole entry, looked up): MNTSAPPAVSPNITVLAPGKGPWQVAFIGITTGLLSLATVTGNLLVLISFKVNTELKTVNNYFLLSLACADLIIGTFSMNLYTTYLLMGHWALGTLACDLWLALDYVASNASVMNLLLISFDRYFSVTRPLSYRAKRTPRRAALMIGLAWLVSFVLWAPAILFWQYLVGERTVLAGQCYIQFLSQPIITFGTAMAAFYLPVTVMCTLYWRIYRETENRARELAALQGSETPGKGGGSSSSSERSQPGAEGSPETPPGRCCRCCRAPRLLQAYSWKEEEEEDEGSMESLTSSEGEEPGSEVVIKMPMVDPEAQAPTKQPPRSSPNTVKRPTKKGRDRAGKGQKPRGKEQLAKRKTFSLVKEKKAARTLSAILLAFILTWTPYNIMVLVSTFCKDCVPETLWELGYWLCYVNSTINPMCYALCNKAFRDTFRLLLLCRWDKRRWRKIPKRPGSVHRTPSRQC

SMILES | Potency | activity, negative = inhibition
OCCCC1CCCCC1 | inactive | 
CCCC(=O)OCc1ccccc1 | inactive | 
CC1CCC(C(C)(C)S)C(=O)C1 (stereo not given) | inactive | 
CCC(C)(O)CCC=C(C)C (stereo not given) | inactive | 
c1ccc2ncccc2c1 | inactive | 
Cc1ccc(/C(=C\CN2CCCC2)c2ccccn2)cc1 | 1.4 µM (active) and 2.59 µM (active) | 
COc1cc(Cl)ccc1Cl | inactive | 
CC(C)=CCC/C(C)=C/C#N | inactive | 
Nc1ccc(NCCO)c([N+](=O)[O-])c1 | inactive | 
O=C(/C=C/c1ccccc1)OCc1ccccc1 | inactive | 
CCCCCCCCC1CCC(=O)O1 (stereo not given) | inactive | 
NCc1cccc(CN)c1 | 42.1 µM (active) | 
CCCN1CCCC[C@H]1C(=O)Nc1c(C)cccc1C | inactive | 
CCO[Si](C)(OCC)OCC | inactive | 
Cc1ccc(S(=O)(=O)NC(=O)NC2CCCCCCC2)cc1 | inactive | 
NC(=O)N[C@@H](CCC(=O)O)C(=O)O | inactive | 
O=C(O)c1ccc(C(=O)O)c(C(=O)O)c1 | inactive | 
CNCCS(=O)(=O)O | inactive | 
O=C(CCNNC(=O)c1ccncc1)NCc1ccccc1 | inactive | 
C1COC1 | inactive | 

SMILES | Potency | activity, negative = inhibition
CC(C)(C)c1ccc(CCC=O)cc1 | inactive | 
c1ccc(CCc2ccccc2)cc1 | inactive | 
CCCCCC/C=C/C(=O)OC | inactive | 
CC(C)c1ccc(S(=O)(=O)O)cc1 | inactive | 
Cc1ccc(N(C)C)cc1 | inactive | 
O=C(O)CN(CCCN(CC(=O)O)CC(=O)O)CC(=O)O |  | -1.12% [at 12.6 µM]
Cc1ccc2ccccc2c1[N+](=O)[O-] | inactive | 
O=C(O)CONC(=O)c1ccccc1 | inactive | 
CC(C)OC(=O)C(O)(CC(=O)O)CC(=O)O | inactive | 
CCOC(C)(C)C | inactive | 
SCCSCCS | inactive | 
NCCNCCNCCNCCN | inactive | 
c1ccc(CNc2ncnc3c2ncn3C2CCCCO2)cc1 (stereo not given) | inactive | 
CCC(C)(C)C1CCC(OC)CC1 (stereo not given) | inactive | 
CCCCOCCOCCOCCCC | inactive | 
C[C@@H]1CCC[C@H](C)N1 | inactive | 
OCCNCCO | inactive | 
C=CCCC(=O)/C=C/C1C(C)=CCCC1(C)C (stereo not given) | inactive | 
COS(=O)(=O)O | inactive | 
CN(C)c1cccc(O)c1 | inactive | 
